Assays:
Test in all cases: DAPPL (digital affinity profiling via proximity ligation, sequencing); 10 mM Tris-HCl pH 7.5, 50 mM NaCl, 1 mM DTT, 4% glycerol, room temperature, 30 min; GST-TFs on glutathione beads, 16-mer random dsDNA library, 0.1% formaldehyde crosslink after washing; high values mean tight binding
[1] = biological target: T1, FEV (Homo sapiens, UniProt Q99581 1-238); conditions: protein: recombinant; tags: N-terminal GST; dsDNA, one strand shown
T1 sequence: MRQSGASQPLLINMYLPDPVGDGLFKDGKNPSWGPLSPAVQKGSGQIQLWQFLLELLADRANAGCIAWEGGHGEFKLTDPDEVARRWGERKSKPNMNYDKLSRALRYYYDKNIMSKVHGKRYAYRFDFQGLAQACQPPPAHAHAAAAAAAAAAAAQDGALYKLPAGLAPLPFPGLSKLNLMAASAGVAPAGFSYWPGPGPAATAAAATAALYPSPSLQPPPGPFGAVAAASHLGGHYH
In short: (§1)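 Human transcription factors fused to GST were expressed in yeast, captured on glutathione beads, given DNA barcodes and pooled with a GST-only negative control. Pools were incubated with 200 nmole of a 16-mer random double-stranded DNA library in Tris/NaCl/DTT/glycerol buffer at room temperature for 30 min. They were then washed, crosslinked with 0.1% formaldehyde, proximity-ligated (BsaI/T4 ligase, 1 h, 37 °C), PCR-amplified and sequenced on an Illumina NextSeq500. Binding signal is each 6-mer's read frequency for a factor divided by its frequency for the GST control.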

[2] = biological target: ETV5 (Homo sapiens, UniProt P41161 1-510); conditions: protein: recombinant; tags: N-terminal GST; dsDNA, one strand shown
Sequence of ETV5 (P41161 whole entry): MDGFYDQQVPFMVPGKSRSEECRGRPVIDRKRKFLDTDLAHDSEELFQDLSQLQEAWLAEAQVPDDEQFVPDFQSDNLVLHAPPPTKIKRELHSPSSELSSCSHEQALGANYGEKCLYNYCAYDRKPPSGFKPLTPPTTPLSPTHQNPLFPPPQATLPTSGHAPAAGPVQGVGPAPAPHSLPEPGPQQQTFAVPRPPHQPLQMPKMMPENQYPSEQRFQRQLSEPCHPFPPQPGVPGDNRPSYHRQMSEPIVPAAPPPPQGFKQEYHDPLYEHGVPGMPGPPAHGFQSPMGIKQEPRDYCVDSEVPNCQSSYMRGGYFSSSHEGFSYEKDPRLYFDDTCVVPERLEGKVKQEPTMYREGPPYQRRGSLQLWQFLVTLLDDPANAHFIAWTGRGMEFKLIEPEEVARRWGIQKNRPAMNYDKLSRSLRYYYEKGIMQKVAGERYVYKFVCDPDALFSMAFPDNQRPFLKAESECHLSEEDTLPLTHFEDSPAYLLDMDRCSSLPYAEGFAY
In short: as §1

[3] = biological target: HSF1 (Homo sapiens, UniProt Q00613 1-529); conditions: protein: recombinant; tags: N-terminal GST; chain copies: 3; dsDNA, one strand shown
Sequence of HSF1 (Q00613 whole entry): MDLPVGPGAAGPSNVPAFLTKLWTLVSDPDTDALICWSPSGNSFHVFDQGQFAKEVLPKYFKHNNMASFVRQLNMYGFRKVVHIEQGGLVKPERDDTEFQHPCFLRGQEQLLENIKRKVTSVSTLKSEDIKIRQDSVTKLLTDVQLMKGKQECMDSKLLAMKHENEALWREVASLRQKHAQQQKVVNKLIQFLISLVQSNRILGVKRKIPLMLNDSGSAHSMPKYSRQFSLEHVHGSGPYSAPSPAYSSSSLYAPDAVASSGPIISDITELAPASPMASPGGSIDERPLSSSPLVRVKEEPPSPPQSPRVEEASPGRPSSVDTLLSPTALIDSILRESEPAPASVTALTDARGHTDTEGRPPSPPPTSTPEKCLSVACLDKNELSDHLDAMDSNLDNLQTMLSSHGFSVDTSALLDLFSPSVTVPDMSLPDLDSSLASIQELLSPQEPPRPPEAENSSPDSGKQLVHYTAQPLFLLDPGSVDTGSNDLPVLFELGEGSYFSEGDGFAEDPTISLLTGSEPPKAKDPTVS
In short: as §1

[4] = biological target: T2, SPIC (Homo sapiens, UniProt Q8N5J4 1-248); conditions: protein: recombinant; tags: N-terminal GST; dsDNA, one strand shown
T2 sequence: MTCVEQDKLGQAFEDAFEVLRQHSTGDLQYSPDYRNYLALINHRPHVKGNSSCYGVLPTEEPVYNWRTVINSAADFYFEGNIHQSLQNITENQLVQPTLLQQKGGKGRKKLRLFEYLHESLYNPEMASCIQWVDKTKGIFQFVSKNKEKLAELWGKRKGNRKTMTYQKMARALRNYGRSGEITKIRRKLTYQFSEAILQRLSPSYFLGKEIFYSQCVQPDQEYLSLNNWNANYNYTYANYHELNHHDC
In short: as §1

[5] = biological target: ELF4 (Homo sapiens, UniProt Q99607 1-663); conditions: protein: recombinant; tags: N-terminal GST; dsDNA, one strand shown
Sequence of ELF4 (Q99607 whole entry): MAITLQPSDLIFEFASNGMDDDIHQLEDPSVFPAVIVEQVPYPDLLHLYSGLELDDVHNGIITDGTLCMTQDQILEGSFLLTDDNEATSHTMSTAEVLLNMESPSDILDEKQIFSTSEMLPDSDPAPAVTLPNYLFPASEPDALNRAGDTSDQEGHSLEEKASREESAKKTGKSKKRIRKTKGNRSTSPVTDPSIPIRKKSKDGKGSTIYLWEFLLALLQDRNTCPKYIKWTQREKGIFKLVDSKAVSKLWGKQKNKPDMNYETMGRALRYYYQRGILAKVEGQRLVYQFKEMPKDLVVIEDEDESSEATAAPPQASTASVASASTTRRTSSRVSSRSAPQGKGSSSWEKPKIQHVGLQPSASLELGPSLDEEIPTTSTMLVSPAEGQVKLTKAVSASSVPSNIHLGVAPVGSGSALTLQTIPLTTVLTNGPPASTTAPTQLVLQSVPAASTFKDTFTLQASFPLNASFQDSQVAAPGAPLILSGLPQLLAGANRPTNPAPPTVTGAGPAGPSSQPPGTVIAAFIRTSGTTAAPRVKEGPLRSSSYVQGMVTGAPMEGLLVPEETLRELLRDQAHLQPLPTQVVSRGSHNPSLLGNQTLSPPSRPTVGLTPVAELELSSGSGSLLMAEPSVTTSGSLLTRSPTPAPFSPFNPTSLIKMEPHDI
In short: as §1

[6] = biological target: T3, ELK4 (Homo sapiens, UniProt P28324-2 1-405); conditions: protein: recombinant; tags: N-terminal GST; dsDNA, one strand shown
T3 sequence: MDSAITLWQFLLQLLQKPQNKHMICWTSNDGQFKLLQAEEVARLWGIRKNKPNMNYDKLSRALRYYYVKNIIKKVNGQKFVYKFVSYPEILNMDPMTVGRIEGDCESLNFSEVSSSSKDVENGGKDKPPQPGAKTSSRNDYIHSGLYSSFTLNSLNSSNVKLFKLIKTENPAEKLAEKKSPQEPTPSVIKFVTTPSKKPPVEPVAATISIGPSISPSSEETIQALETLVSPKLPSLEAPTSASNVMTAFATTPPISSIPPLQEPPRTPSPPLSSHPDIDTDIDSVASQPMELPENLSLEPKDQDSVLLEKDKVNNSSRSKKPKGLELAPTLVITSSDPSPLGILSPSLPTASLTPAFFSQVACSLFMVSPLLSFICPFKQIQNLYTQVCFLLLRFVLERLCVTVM
In short: as §1

[7] = biological target: T4, ETV2 (Homo sapiens, UniProt O00321 1-342); conditions: protein: recombinant; tags: N-terminal GST; dsDNA, one strand shown
T4 sequence: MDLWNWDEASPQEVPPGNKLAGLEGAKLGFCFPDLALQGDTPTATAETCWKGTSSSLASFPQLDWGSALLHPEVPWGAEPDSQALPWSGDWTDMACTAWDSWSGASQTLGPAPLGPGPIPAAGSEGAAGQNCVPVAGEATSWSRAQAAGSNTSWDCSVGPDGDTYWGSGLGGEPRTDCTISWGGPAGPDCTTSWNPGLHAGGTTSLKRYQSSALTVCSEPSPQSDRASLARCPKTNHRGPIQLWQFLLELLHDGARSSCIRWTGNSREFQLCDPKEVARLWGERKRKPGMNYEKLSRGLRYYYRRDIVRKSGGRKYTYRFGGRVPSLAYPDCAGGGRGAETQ
In short: as §1

[8] = biological target: T5, ELF3 (Homo sapiens, UniProt P78545 1-371); conditions: protein: recombinant; tags: N-terminal GST; dsDNA, one strand shown
T5 sequence: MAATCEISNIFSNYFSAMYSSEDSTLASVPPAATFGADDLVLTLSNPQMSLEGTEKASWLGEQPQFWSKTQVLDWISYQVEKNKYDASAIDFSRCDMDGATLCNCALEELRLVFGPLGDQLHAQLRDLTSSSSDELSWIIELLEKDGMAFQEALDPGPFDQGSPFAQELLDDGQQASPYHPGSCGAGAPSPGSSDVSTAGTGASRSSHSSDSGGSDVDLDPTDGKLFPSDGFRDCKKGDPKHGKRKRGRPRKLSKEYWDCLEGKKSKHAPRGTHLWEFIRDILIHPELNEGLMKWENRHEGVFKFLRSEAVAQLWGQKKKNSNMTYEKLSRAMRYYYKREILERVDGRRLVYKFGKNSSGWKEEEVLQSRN
In short: as §1

[9] = biological target: CRX (Homo sapiens, UniProt O43186 1-299); conditions: protein: recombinant; tags: N-terminal GST; dsDNA, one strand shown
Sequence of CRX (O43186 whole entry): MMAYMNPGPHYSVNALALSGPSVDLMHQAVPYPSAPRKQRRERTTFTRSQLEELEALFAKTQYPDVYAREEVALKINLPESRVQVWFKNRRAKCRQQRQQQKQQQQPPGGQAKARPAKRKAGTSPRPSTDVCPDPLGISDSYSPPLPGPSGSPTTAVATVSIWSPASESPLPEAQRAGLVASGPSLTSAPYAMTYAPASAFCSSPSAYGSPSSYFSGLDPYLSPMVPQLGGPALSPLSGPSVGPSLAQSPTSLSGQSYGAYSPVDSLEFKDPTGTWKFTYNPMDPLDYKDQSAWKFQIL
In short: as §1

[10] = biological target: ETV1 (Homo sapiens, UniProt P50549 1-477); conditions: protein: recombinant; tags: N-terminal GST; dsDNA, one strand shown
Sequence of ETV1 (P50549 whole entry): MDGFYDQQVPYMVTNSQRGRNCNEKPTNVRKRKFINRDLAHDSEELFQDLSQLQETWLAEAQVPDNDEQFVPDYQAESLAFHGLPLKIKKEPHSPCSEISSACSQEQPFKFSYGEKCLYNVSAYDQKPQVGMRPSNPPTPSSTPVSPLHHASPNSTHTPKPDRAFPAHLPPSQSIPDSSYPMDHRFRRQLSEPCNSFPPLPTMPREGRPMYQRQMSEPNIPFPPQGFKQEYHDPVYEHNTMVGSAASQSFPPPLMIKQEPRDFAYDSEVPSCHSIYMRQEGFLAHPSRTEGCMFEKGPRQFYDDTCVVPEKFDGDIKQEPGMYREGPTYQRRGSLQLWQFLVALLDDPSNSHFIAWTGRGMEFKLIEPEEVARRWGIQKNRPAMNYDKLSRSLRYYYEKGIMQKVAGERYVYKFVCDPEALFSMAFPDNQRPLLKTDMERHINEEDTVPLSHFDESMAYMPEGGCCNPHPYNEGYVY
In short: as §1

[11] = biological target: T6, ERF (Homo sapiens, UniProt P50548 1-548); conditions: protein: recombinant; tags: N-terminal GST; dsDNA, one strand shown
T6 sequence: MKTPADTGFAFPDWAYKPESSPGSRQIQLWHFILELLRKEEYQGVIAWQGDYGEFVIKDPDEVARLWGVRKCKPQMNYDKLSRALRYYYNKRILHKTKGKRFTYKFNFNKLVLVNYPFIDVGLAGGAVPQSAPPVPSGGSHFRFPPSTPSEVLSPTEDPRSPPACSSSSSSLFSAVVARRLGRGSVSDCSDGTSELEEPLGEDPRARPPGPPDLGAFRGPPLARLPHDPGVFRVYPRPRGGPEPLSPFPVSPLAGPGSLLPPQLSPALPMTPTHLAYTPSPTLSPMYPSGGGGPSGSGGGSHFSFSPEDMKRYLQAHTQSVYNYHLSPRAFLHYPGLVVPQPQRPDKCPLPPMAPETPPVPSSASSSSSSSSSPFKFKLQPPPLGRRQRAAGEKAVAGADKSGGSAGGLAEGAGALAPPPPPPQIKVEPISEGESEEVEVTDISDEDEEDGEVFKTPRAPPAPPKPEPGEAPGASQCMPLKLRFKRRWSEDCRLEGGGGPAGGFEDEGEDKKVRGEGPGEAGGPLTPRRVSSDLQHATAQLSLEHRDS
In short: as §1

[12] = biological target: T7, ETV3L (Homo sapiens, UniProt Q6ZN32 1-361); conditions: protein: recombinant; tags: N-terminal GST; dsDNA, one strand shown
T7 sequence: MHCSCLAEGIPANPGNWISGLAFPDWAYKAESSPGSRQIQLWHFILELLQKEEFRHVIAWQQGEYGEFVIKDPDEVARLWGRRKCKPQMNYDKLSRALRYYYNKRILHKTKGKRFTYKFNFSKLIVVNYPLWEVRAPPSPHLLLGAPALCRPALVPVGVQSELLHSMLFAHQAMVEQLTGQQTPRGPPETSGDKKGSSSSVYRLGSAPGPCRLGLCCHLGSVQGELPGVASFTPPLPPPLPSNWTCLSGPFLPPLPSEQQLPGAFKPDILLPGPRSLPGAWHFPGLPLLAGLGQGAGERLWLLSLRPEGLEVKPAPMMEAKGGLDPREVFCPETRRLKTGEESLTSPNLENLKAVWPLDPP
In short: as §1

[13] = biological target: T8, ETS2 (Homo sapiens, UniProt P15036 1-469); conditions: protein: recombinant; tags: N-terminal GST; dsDNA, one strand shown
T8 sequence: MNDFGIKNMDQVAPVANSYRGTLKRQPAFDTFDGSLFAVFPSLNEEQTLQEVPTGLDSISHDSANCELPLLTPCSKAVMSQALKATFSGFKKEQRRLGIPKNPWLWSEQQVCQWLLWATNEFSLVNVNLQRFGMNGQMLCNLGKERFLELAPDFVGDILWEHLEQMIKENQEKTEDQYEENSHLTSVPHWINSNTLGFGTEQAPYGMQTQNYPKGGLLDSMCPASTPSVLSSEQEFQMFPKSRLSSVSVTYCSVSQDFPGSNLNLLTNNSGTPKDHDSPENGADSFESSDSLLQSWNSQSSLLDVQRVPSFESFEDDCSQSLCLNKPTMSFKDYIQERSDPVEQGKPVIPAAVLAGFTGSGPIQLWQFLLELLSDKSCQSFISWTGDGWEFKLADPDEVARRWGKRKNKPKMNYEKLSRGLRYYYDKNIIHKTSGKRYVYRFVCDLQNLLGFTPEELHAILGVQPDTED
In short: as §1

[14] = biological target: T9, SPDEF (Homo sapiens, UniProt O95238 1-335); conditions: protein: recombinant; tags: N-terminal GST; dsDNA, one strand shown
T9 sequence: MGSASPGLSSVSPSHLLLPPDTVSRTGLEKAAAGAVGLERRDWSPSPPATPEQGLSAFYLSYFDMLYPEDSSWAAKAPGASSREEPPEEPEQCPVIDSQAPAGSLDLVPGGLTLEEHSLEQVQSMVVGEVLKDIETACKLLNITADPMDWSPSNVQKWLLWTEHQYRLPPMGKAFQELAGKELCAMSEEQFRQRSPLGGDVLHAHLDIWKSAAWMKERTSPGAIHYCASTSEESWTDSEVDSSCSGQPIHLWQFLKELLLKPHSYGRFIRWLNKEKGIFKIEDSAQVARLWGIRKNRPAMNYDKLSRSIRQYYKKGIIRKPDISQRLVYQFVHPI
In short: as §1

[15] = biological target: T10, ETV7 (Homo sapiens, UniProt Q9Y603 1-341); conditions: protein: recombinant; tags: N-terminal GST; dsDNA, one strand shown
T10 sequence: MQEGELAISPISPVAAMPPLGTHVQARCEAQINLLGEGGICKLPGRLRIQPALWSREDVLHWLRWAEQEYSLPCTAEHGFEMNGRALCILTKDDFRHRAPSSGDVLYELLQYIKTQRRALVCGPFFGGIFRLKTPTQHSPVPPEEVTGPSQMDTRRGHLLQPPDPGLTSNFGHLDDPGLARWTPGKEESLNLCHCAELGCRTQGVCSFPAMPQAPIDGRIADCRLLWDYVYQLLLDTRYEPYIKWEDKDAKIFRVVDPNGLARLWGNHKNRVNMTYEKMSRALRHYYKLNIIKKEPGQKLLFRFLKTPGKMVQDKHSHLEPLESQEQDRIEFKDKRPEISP
In short: as §1

[16] = biological target: T11, ELF5 (Homo sapiens, UniProt Q9UKW6-2 1-255); conditions: protein: recombinant; tags: N-terminal GST; dsDNA, one strand shown
T11 sequence: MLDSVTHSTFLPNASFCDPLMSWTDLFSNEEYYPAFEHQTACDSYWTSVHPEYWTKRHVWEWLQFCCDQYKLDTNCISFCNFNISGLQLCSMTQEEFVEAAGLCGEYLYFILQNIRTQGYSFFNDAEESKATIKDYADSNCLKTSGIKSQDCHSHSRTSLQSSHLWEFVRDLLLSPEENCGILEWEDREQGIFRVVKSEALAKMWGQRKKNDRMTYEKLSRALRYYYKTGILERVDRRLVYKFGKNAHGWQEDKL
In short: as §1

[17] = biological target: T12, ETV3 (Homo sapiens, UniProt P41162-2 1-143); conditions: protein: recombinant; tags: N-terminal GST; dsDNA, one strand shown
T12 sequence: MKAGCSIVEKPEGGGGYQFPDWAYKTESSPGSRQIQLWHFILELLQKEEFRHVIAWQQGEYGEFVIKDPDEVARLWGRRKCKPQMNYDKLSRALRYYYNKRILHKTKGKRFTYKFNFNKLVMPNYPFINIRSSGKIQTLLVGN
In short: as §1

[18] = biological target: ETV6 (Homo sapiens, UniProt P41212 1-452); conditions: protein: recombinant; tags: N-terminal GST; dsDNA, one strand shown
Sequence of ETV6 (P41212 whole entry): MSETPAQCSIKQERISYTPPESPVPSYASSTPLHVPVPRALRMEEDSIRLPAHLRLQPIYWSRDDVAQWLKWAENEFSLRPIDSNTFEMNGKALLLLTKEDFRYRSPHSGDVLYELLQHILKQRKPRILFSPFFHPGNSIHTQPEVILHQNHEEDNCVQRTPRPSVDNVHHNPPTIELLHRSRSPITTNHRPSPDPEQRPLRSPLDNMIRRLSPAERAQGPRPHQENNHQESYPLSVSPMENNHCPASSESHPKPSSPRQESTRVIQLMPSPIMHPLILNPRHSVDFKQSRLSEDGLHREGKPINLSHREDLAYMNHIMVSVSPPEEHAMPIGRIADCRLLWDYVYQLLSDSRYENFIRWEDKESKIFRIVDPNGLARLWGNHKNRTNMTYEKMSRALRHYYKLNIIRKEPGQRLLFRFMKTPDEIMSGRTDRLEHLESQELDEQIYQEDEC
In short: as §1

Sequence	binding signal [1]	binding signal [2]	binding signal [3]	binding signal [4]	binding signal [5]	binding signal [6]	binding signal [7]	binding signal [8]	binding signal [9]	binding signal [10]	binding signal [11]	binding signal [12]	binding signal [13]	binding signal [14]	binding signal [15]	binding signal [16]	binding signal [17]	binding signal [18]
AATTAT	1.25 fold enrichment (6-mer frequency, TF over GST control)	1.29 fold enrichment (6-mer frequency, TF over GST control)	1.55 fold enrichment (6-mer frequency, TF over GST control)	1.33 fold enrichment (6-mer frequency, TF over GST control)	1.16 fold enrichment (6-mer frequency, TF over GST control)	1.12 fold enrichment (6-mer frequency, TF over GST control)	1.28 fold enrichment (6-mer frequency, TF over GST control)	1.27 fold enrichment (6-mer frequency, TF over GST control)	2.05 fold enrichment (6-mer frequency, TF over GST control)	1.26 fold enrichment (6-mer frequency, TF over GST control)	1.15 fold enrichment (6-mer frequency, TF over GST control)	1.26 fold enrichment (6-mer frequency, TF over GST control)	1.27 fold enrichment (6-mer frequency, TF over GST control)	1.24 fold enrichment (6-mer frequency, TF over GST control)	1.23 fold enrichment (6-mer frequency, TF over GST control)	1.24 fold enrichment (6-mer frequency, TF over GST control)	1.28 fold enrichment (6-mer frequency, TF over GST control)	1.2 fold enrichment (6-mer frequency, TF over GST control)
TATCTC	1.27 fold enrichment (6-mer frequency, TF over GST control)	1.2 fold enrichment (6-mer frequency, TF over GST control)	1.45 fold enrichment (6-mer frequency, TF over GST control)	1.21 fold enrichment (6-mer frequency, TF over GST control)	1.21 fold enrichment (6-mer frequency, TF over GST control)	1.27 fold enrichment (6-mer frequency, TF over GST control)	1.18 fold enrichment (6-mer frequency, TF over GST control)	1.16 fold enrichment (6-mer frequency, TF over GST control)	1.76 fold enrichment (6-mer frequency, TF over GST control)	1.3 fold enrichment (6-mer frequency, TF over GST control)	1.3 fold enrichment (6-mer frequency, TF over GST control)	1.3 fold enrichment (6-mer frequency, TF over GST control)	1.27 fold enrichment (6-mer frequency, TF over GST control)	1.22 fold enrichment (6-mer frequency, TF over GST control)	1.21 fold enrichment (6-mer frequency, TF over GST control)	1.23 fold enrichment (6-mer frequency, TF over GST control)	1.13 fold enrichment (6-mer frequency, TF over GST control)	1.21 fold enrichment (6-mer frequency, TF over GST control)
